Screens deposited in PubChem by National Center for Advancing Translational Sciences (NCATS).
A selection: hits, their analogues and other compounds. The true share with any hit is near 1.4%.
Nrf2 activator – qHTS of Nrf2 Activators | actives 0.31% (n = 410,000) | Potency, µM (titrated, usually from 46.1 µM), inactives show at the highest dose activation, usual class: activators | AID 624171, 2012 | AREc32 ARE-luciferase reporter (MCF7-derived line), luminescence, 24 h; further: potency means the concentration at half of the fitted maximal effect; % of control where 0% means no effect; nearly all actives have a fitted effect of over 65% in size
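Cells of the AREc32 ARE-luciferase line are plated in OPTI-MEM containing 5% FBS and left overnight at 37 deg C. Compounds are pinned in, incubation continues 24 hr, and firefly luciferase signal is then measured.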
BCR signal inh – qHTS Assay to Find Inhibitors of Chronic Active B-Cell Receptor Signaling. ABC-DLBCL IkBa-CBG/CBR reporter, luminescence ratio, 4 h. Potency, µM (series often up to 46.1 µM), without a hit: at the top dose activity change, negative = inhibition, hits mostly inhibitors. actives 0.05% (n = 340,000); active means well fitted inhibition curve with a large enough effect in the signal ratio, with a control signal flat, not every such curve was filed as active; inconclusive means small, poorly fitted or top-dose-only effect, or effect the other way, or a change in a side signal; the % refers to the signal ratio;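 further: potency means the concentration at half of the fitted maximal effect; plate controls were basal doxycycline-induced cells for no effect and cells given 10 µM MG132 for full effect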
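Concentration-response series (up to 46 uM) were applied to TMD8 dual-reporter cells for 4 h at 37C with doxycycline. Green/red ratio, after filter-overlap correction, defined %Activity; red signal alone was normalised to basal cells and zero luminescence.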
a7 integrin act – qHTS for Activators of Integrin-Mediated Alleviation for Muscular Dystrophy. alpha7betagal myoblasts, beta-gal FDG fluorescence, 48 h. Potency, µM (highest dose often 38.3 µM), inactives show at the top dose activation, actives largely listed as activators. actives 0.064% (n = 350,000);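 further: potency means the concentration at half of the fitted maximal effect; 100% = response of the positive control SU9516; nearly all actives have a fitted effect of over 60% in size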
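Alpha7betagal+/- myoblasts (passage 13) were plated 16-24 hr, then exposed to compounds (1:260 dilution of DMSO stock) for 48 hours at 37C. After MPER lysis, β-galactosidase reporter activity was read as FDG fluorescence (ex 480/em 540) after 30 minutes.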
N370S GC mod – qHTS Assay for Inhibitors and Activators of N370S glucocerebrosidase as a Potential Chaperone Treatment of Gaucher Disease; N370S GC spleen homogenate, 4MU-glucoside fluorescence; Potency, µM (series often up to 59.4 µM), inactives show top-dose activity change, negative = inhibition, hits mostly inhibitors; actives 0.092% (n = 330,000); AID 2101, 2009;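 further: potency means the concentration at half of the fitted maximal effect; 0% = full enzyme activity and -100% = no enzyme basal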
IL2 activator – qHTS of IL-2 Activators; IL-2 activation reporter assay, cell-based qHTS; stimulated with anti-CD3/CD4/CD28 beads; in transgenic mouse T cells; activation, % (series mostly up to about 46 µM); actives 0.065% (n = 360,000); AID 652025, 2013; in the data active means activation above about 50%; inconclusive means mostly about 30% to 49%; further: 0% is about no effect
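Quantitative HTS in unstimulated transgenic mouse T cells, with memory T cells as non-tolerant control and PMA/ionomycin as tolerance-bypass control. Compound pretreatment lasted 60 minutes before 18 h bead stimulation; EGFP/DsRed fluorescence read.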
BRCA1 expr up – qHTS Assay to Identify Small Molecule Activators of BRCA1 Expression | Potency, µM (titrated, usually from 46.1 µM), for inactives: at the top dose activation, most hits filed as activators | MCF7-BRCA1-FFLuc reporter, luminescence, 48 h; response scale: scaled: vehicle 0%, 10 µM genistein 100% | actives 1.1% (n = 380,000); further: potency means the concentration at half of the fitted maximal effect; nearly all actives have a fitted effect of over 80% in size
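MCF7-BRCA1-FFLuc cells, 2000/well in phenol-red-free MEM, attached 2 h then treated 48 h at 37 C. Luciferase luminescence read 15 min after reagent; normalized to genistein maximum activation (10microM) and DMSO, concentration-response fitted.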
Starred values were filed as active, the others as inactive; ? = inconclusive; · = no result shown; [ ] = another dose, or the depositor's remark. Unless noted, the call rests on the fitted dose curve; in most records, active means well fitted curve in the direction sought with a large enough effect; inconclusive means small, poorly fitted or top-dose-only effect, or another doubt; inactive means no such curve, though single readings can be large; an effect the other way counts as inactive or inconclusive.

SMILES | Nrf2 activator | BCR signal inh | a7 integrin act | N370S GC mod | IL2 activator | BRCA1 expr up
OC(c1ccc(Cl)cc1)(c1cncnc1)c1ccccc1Cl (stereo not drawn) | · | · | · | -15.6% | · | ·
O=c1c2cc(N3CCOCC3)ccc2[nH]c(=S)n1Cc1ccc(Cl)cc1 | 5.9% | -2.6% | 9.1% | 2.6%[12.8 µM] | 0.6 | 11.2µM*
CCOc1ccc(N2C(=O)NC(=O)/C(=C\c3ccc(N4CCOCC4)cc3C)C2=O)cc1 | 0.2% | -4.2% | 23.6% | -21.7% | -2.0 | -2.8%
CC(=O)NCC(N)C(=O)c1ccc(Cl)c(Cl)c1 (stereo not drawn) | · | · | · | · | · | 0.0%
CCN(CC)C(=O)c1ccc(NC(=O)c2cccc(F)c2)cc1 | 0.4% | ? | 13.4% | -2.7% | 1.7 | 11.2µM*
O=c1[nH]c(O)c(/C=C2\C=Nc3ccc(OCc4ccccc4)cc32)c(=O)[nH]1 | 0.2% | -0.2% | -10.8% | 2.2% | 192.6* | -18.0%
Nc1c(C(=O)NCc2ccco2)c2nc3ccccc3nc2n1Cc1ccc(F)cc1 | 17.8µM* | ? | 0.0% | ? | -2.6 | -57.5%
COc1ccc(-n2c(/C=C/c3ccc(O)c(OC)c3)nc3ccccc3c2=O)cc1 | 3.2% | ? | -4.2% | ? | 0.7 | -76.3%
CN(C)c1ccc(/C=C2/C(=N\O)C3CCN2CC3)cc1 | 3.2% | 1.0% | -9.2% | -14.1% | -1.4 | 3.98µM*
CCCOc1ccc(Cn2c(=O)oc3ccc(C)cc32)cc1 | 0.4% | ? | -20.8% | 19.8% | 2.0 | -0.9%
COc1cccc(C(=O)C2CCCN(Cc3ccc(F)cc3)C2)c1 (stereo not drawn) | -0.7% | -0.5% | -11.2% | -9.1% | -2.3 | -39.3%
CC(=O)[O-].CC(=O)[O-].O.O.[Cd+2] | · | · | · | 5.1% | · | ·
CC1CC[C@@]2(OC1)O[C@@H]1[C@@H](O)[C@H]3C4CC[C@H]5C[C@@H](O[C@@H]6O[C@H](CO)[C@H](O[C@@H]7O[C@H](CO)[C@@H](O)[C@H](O[C@@H]8OC[C@@H](O)[C@H](O)[C@H]8O)[C@H]7O[C@@H]7O[C@H](CO)[C@@H](O)[C@H](O[C@@H]8O[C@H](CO)[C@@H](O)[C@H](O)[C@H]8O)[C@H]7O)[C@H](O)[C@H]6O)[C@H](O)C[C@]5(C)C4CC[C@]3(C)[C@H]1[C@@H]2C (stereo partly drawn) | · | · | · | -3.3% | · | ·
C#CCN1C(=O)S/C(=C\c2ccc(N3CCOCC3)cc2C)C1=O | 1.8% | 9.6% | -6.8% | ? | 202.7* | 74.1%
Oc1cccc(Nc2nc(-c3ccccc3)nc3ccccc23)c1 | -0.1% | ? | -13.6% | 2.82µM* | -1.7 | 1.3%
CCN1C[C@]2(C)CC[C@H](OC)[C@]34C5C[C@@H]6CC[C@@](O)(C5C(=O)O6)C(C13)[C@@H](OC(=O)c1ccccc1)C24 | · | · | · | -9.6% | · | ·
CC[C@H](Oc1ccc(Cl)cc1)C(=O)OC1C[C@H]2CC[C@@H](C1)N2C (stereo partly drawn) | · | · | · | -19.4% | · | ·
Cc1occc1C(=O)Nc1ccccc1 | · | · | · | -1.5% | · | ·
CCNC(=O)O/N=C(\C)c1sc(-c2ccc(Cl)cc2)nc1C | 7.6% | 7.4% | -9.7% | -18.3% | -1.5 | ?
O=C1c2ccccc2C(=O)c2ccccc21 | · | · | · | 5.4% | · | ·
Cc1ccc(N/N=C/C=C/c2ccco2)cc1 | ? | · | -12.9% | · | -1.1 | 7.94µM*
Cc1cccc(OCCn2c(=O)oc3ccc(C)cc32)c1 | 5.0% | ? | 28.7% | 12.2% | -0.6 | 8.91µM*
COc1ccc(-c2nc3ccccc3c(=O)o2)cc1 | -0.3% | ? | -13.6% | -6.3% | -2.2 | 14.1µM*
C/C(=N\OC(=O)NC(C)C)c1sc(-c2ccccc2)nc1C | 4.6% | -3.0% | -7.6% | 6.3% | -1.4 | 5.62µM*
Cc1cc(/C=C/c2ccnc3ccccc23)ccc1N(CCCl)CCCl | · | · | · | · | · | 0.0%
SMILES | Nrf2 activator | BCR signal inh | a7 integrin act | N370S GC mod | IL2 activator | BRCA1 expr up
Nc1ccc2c(c1)Cc1cc([N+](=O)[O-])ccc1-2 | 5.7% | -0.3% | -11.8% | -2.7% | -5.2 | 10µM*
COc1ccc([N+](=O)[O-])cc1CSc1ccccn1 | 11.2µM* | 7.2% | -15.2% | 12.8% | -2.9 | -9.9%
COc1ccc(C=C2C(=O)N(C)C(=O)N(C)C2=O)cc1CSc1ccccn1 | 20.7% | -1.0% | -23.2% | 5.2% | -0.2 | -26.4%
Cc1ccc2c(c1N)C(=O)c1ccccc1C2=O | 5.1% | 9.3% | · | 21.3% | 2.2 | 10µM*
COC(=O)[C@@H]1C[C@H]2CC[C@H](O)C[C@H]2N1CC1CC1 | · | · | · | 2.7% | · | ·
O=C1C(=Cc2ccccc2)N2CCC1CC2 | 7.2% | · | 17.8% | · | -0.1 | 8.2%
NC(N)=Nc1ccc2[nH]c3c(c2c1)C[C@@]1(O)[C@H]2Cc4ccc(O)c5c4[C@@]1(CCN2CC1CC1)[C@H]3O5 | ? | 23.1µM* | · | -5.4% | -0.9 | -14.2%
COCc1nnc(NC(=O)c2cc3ccccc3o2)s1 | -0.1% | ? | 25.1% | -7.7% | -1.8 | 6.31µM*
Cc1c(N=Cc2c(O)n(C3CCCCC3)c(=O)[nH]c2=O)c(=O)n(-c2ccccc2)n1C | 2.8% | ? | 14.2% | -11.4% | 62.0* | -7.7%
Cc1cccc(Cn2cccc(C(=O)Nc3nnc(C)s3)c2=O)c1 | 0.0% | ? | · | · | · | 0.0%
COc1ccc(CCN2CCCC(CN(C)C(=O)c3cc(C)oc3C)C2)cc1 (stereo not drawn) | 0.3% | 1.7% | 4.3% | -0.8% | -1.4 | 7.94µM*
Cc1nc2ccccc2c(=O)n1-c1cccc(O)c1 | 0.6% | ? | 2.5% | 7.4% | -0.3 | 0.0%
CCC1OC2(C)C(O)C(/C=C/C=C/C=C/c3oc(=O)cc(OC)c3C)OC1(C)C2OC(C)=O (stereo not drawn) | · | · | · | -8.7% | · | ·
CCN1C(=O)C(=C/C=C/c2ccco2)C(=O)N(CC)C1=S | 2.7% | 2.0% | -5.9% | -13.3% | -5.0 | -32.0%
Cc1c(N=Cc2c(O)n(CCc3ccccc3)c(=O)[nH]c2=O)c(=O)n(-c2ccccc2)n1C | 0.3% | ? | 15.4% | -3.3% | -0.4 | -7.3%
CCCNC(=O)C(Cc1ccc(C(F)(F)P(=O)(OCC)OCC)cc1)NC(=O)c1ccc(C#N)cc1 (stereo not drawn) | 0.0% | ? | 1.3% | · | 0.1 | -0.5%
CC(C)(C)C(=O)N1CCN(c2nc3ccccc3s2)CC1 | 2.6% | ? | -6.9% | -4.7% | -0.1 | 3.16µM*
COc1cc(/C=C/[N+](=O)[O-])ccc1O | -2.1% | 20.6µM* | -36.8% | -3.1% | -4.0 | -23.1%
